Reference: PubChem BioAssay (NCI)
About 83,000 compounds went through this panel and 20% of them were active in at least one assay; those are over-represented in the sample as a whole.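 The test compound was applied at a single concentration to cells in 96-well plates for 48 hours, and percent growth was recorded.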 Values without a mark were called inactive. Active and inactive are the calls of the source.

System: COLO 205 colon
Test: NCI-60 one-dose screen, 48 h (100 = growth as untreated, 0 = no growth, -100 = all killed)
Conditions: 10 µM unless noted
Procedure: Cells are grown in 96 well plates and exposed to the test compound for 48 hours. Compounds are tested at a single concentration, which is 10^-5 M for most compounds. The reported endpoint is percent growth (GI% or GIPRCNT), where numbers from 0 - 100% represent growth inhibition, and numbers from -100% - 0 represent cell death. For example, a value of 40 represents 60% growth inhibition. A value of 0 means no net growth occurred over the course of the experiment. A value of -40 indicates 40% of cells at the beginning of the experiment died by the end of the experiment. A value of -100 means all cells are dead at the end of the experiment.
NCI-60 Human Tumor Cell Lines Screen was performed using the standard one-dose NCI protocol, which is described in more detail at https://dtp.cancer.gov/discovery_development/nci-60/default.htm.
Compounds with GIPRCNT values below 10 were considered active. Activity score was based on GIPRCNT using the following formula: […]
Score is 0 for GIPRCNT values of 100 or above, 50 for GIPRCNT values of 0, and 100 for GIPRCNT values of -100.

| Structure (SMILES) | growth |
| --- | --- |
| CCCCOc1ccc(/C=N/NC(N)=S)cc1 | 85% |
| C#C[C@]1(O)CC[C@H]2[C@@H]3CC=C4c5sc(Nc6ccccc6)nc5CC[C@]4(C)[C@H]3CC[C@@]21C | 10.1% |
| Cc1[nH]c(C(=O)Nc2ccc(C(=O)N3CCNCC3)cc2OC(C)C)c(Cl)c1Cl | -47% (active) |
| O=C1CCC(C(=O)NCCNCCNC(=O)C2CCC(=O)N2)N1 (stereo not given) | 110% |
| Cc1cc2[nH]c(=O)c3c4ncccc4cn3c2cc1C | 14.8% |
| CN(C(=O)NCc1cccc(F)c1Cl)[C@H](COC(=O)Nc1cc2ccccc2cn1)CC(O)CO (stereo not given in full) | 111% |
| CCC12CCC[N+]3([O-])CCC4(C(=Nc5ccccc54)C(O)(C(=O)OC)C1)C23 (stereo not given) | 118% |
| COc1ccc(C2=Nn3c(nnc3-c3cc(Cl)cc(Cl)c3Cl)SC2)cc1 | -34.4% (active) |
| O=S(=O)(NCCCNc1cc(-c2c(-c3cccc(O)c3)nc3sccn23)ccn1)c1cccc2ccccc12 | 35.5% |
| CC/C=C\C[C@@H](O)C/C=C1/C(=O)C=C[C@H]1C/C=C\CCCC(=O)OC | -58% (active) |
| COc1ccc2c(c1)/C(=C/c1sc(=S)n(Cc3ccco3)c1O)C=N2 | 25.4% |
| Cc1nn(-c2ccccc2)c(-n2ccnc2)c1/C=N/Nc1nc(-c2ccc(Cl)c(Cl)c2)cs1 | 52.1% |
| CN(C)c1ccc2nc3ccc(=[N+](C)C)c([N+](=O)[O-])c-3sc2c1 | 20.3% |
| O=C(Nc1ccc(-c2nc(-c3cccc(OCCN4CCOCC4)c3)c(-c3ccnc(Br)c3)[nH]2)cc1)c1ccccc1 | -25.2% (active) |
| O=C(N/N=C/[C@H](O)[C@H](O)[C@H](O)CO)c1ccc(NC(=O)c2cccnc2)cc1 | 112% |
| COc1ccc(/C=C/c2c(C(=O)/C=C/c3ccc(Cl)cc3)c(C)nc3ccccc23)cc1 | 58.4% |
| N#Cc1ccc(NC(=O)c2sc3nc4c(cc3c2N)C(=O)CCC4)cc1 | 109% |
| O=CN(SSN(C=O)C1CCCCC1)C1CCCCC1 | 113% |
| O=C(Nc1ccc(OS(=O)(=O)c2ccc(F)cc2)cc1)c1ccc(Cl)cc1 | 114% |
| Oc1ccc(Cl)cc1Cc1cc(Cl)cc(Cl)c1O | 114% |

| Structure (SMILES) | growth |
| --- | --- |
| c1ccc(CO[C@H]2CO[C@H]3[C@@H]2OC[C@@H]3Oc2ccc(Nc3ncnc4ccsc34)cc2)cc1 | 71.8% |
| NCCCNc1nc2ccc(Cl)cc2c2c(=O)c3cc(F)ccc3sc12 | 31.9% |
| Nc1nn(C(=O)Nc2ccc(Cc3ccccc3)cc2)c2ccc(Cl)cc12 | 34.9% |
| O=c1c2cc(F)ccc2sc2c(N3CCCCC3)nc3ccccc3c12 | 106% |
| c1ccc(OCc2nnc(-c3ccc(Oc4ccccc4)cc3)o2)cc1 | 104% |
| N#Cc1c(-c2ccc(Cl)cc2)nc(NCCO)[nH]c1=O | 106% |
| CC(=O)c1ccc(Nc2nc(C(C)=O)c(C)s2)cc1 | 109% |
| O=c1ccc(N=Nc2ccccc2)ccc1Cl | 68.4% |
| Cc1cc(O)c(C2=NN(c3ccc(S(N)(=O)=O)cc3)C(c3ccccc3O)C2)cc1Cl (stereo not given) | -94.4% (active) |
| COc1ccc(-c2nc(NN)c3c(C)nn(-c4ccc(F)cc4)c3n2)cc1 | 35.4% |
| CCCCCCNC(=O)Oc1ccc(/C(=C(\C)c2ccc(OC)cc2)c2ccc(OCCN3CCCCC3)cc2)cc1 | 16.3% |
| OC(COc1ccccc1Cl)CN1CCN(c2cccc(Cl)c2)CC1 (stereo not given) | 101% |
| COc1ccc(C2NC(=O)C(C#N)c3c2sc2c(F)cccc32)c(OC)c1 (stereo not given) | 88.3% |
| COc1c(B(O)O)cc(C)cc1-c1nc2ccc3[nH]ncc3c2c2c1CCCC2 | 19.6% |
| Cc1nn(-c2ccccc2)c2c1N=c1s/c(=C\c3ccc(C(F)(F)F)cc3)c(=O)n1CN2 | 85.6% |
| CNC(=O)c1cc(-n2ccc3cc(NC(=O)c4ccc(N5CCOCC5)c(C(F)(F)F)c4)ccc32)ccn1 | 42.9% |
| O=C(CSc1nccc(Nc2ccc(S(=O)(=O)Nc3nccs3)cc2)n1)c1ccc(C(F)(F)F)cc1 | 112% |
| Cc1ccc(S(=O)(=O)Oc2ccc(NC(=O)c3ccc(Cl)cc3)cc2)cc1 | 113% |
| COc1cccc(-c2nc(-c3ccc(NC(=O)OC(C)C)cc3)[nH]c2-c2ccnc(Br)c2)c1 | 25.7% |
| CC(C)OC(=O)Nc1ccc(-c2nc(-c3cccc(OCCN4CCOCC4)c3)c(-c3ccnc(Br)c3)[nH]2)cc1 | -5.63% (active) |
